A word on the inhibition: it is the relative decrease from the control value, in per cent.

Records with an inconclusive call do not appear. The source made the active and inactive calls.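 The calls were made as follows: active = compounds whose potency, the dose giving half inhibition, is below 20 µM; inconclusive = compounds meeting neither the active nor the inactive rule; inactive = potency over 20 µM or below 50% inhibition when unfitted.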

For the experiment, the target named is Integrin alpha-IIb (Homo sapiens) (UniProt P08514). Description: Platelet Adhesion Secondary Assay for Inhibitors of Platelet Integrin alphallb-beta3. Particulars: human platelet adhesion to fibrinogen, calcein fluorescence; at 30 µM, stronger effect = higher value unless noted. From the text: NIH Molecular Libraries Probe Production Network [MLPCN] NIH Chemical Genomics Center [NCGC] MLPCN Grant: 1 R03 MH083257-01 Assay Provider: Barry Coller, Rockefeller University NCGC Assay Overview: The alphaIIbbeta3 receptor plays a vital role in hemostasis and thrombosis, where receptor deficiency causes the hemorrhagic disorder, Glanzmann thrombasthenia, and uncontrolled receptor activation causes thrombosis and blood vessel occlusion. Small molecule inhibitors of alphaIIbbeta3, tirofiban and eptifibatide, have undesirable side effects thought to arise from conformational changes in alphaIIbbeta3. These changes transiently activate the receptor to cause spontaneous platelet aggregation and thrombus formation. […] This secondary assay measures the binding of human plates to fibrinogen, an extracellular matrix protein (Blue et al., 2008). Platelets were loaded with a fluorescent dye, calcein, and added to fibrinogen-coated plates. Following incubation, unbound platelets were removed by washing and bound platelets were detected by measuring fluorescence intensity. Inhibitors of alphaIIbbeta3 block platelet binding to fibrinogen and result in a decrease in fluorescence intensity.
Integrin alpha-IIb (Homo sapiens), sequence (P08514 whole entry, looked up): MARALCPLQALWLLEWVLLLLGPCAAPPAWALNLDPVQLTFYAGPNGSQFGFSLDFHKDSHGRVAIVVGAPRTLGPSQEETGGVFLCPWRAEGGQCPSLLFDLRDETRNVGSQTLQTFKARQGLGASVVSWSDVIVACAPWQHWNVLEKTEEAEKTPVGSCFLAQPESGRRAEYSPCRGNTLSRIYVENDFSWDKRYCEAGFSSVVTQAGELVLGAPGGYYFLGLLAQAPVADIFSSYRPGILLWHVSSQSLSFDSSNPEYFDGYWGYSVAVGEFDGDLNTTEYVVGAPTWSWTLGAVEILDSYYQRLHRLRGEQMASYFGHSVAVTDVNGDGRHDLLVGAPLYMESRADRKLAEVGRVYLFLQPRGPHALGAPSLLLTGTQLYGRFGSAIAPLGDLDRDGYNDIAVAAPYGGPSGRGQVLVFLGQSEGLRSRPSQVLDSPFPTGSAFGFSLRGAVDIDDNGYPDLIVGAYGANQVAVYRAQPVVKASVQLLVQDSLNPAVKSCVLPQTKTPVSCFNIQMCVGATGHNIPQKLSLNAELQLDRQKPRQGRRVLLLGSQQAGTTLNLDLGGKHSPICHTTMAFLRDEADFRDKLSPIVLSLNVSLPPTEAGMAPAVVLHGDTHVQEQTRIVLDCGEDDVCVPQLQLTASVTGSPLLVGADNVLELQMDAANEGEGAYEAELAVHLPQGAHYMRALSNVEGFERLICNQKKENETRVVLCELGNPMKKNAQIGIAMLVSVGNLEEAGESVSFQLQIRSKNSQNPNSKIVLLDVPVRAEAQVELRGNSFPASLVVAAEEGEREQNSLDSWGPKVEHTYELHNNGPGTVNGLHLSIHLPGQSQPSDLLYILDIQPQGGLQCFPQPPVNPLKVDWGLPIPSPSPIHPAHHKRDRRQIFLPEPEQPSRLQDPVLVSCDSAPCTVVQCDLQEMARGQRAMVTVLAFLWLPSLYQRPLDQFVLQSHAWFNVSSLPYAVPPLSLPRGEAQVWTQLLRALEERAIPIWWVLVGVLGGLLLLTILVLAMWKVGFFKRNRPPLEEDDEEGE
NCGC Assay Protocol Summary: Human fibrinogen (50 ug/mL) in Tris/saline (100 mM NaCl, 50 mM Tris/HCl, pH 7.4; American Diagnostica, Stamford, CT) was added to black, clear-bottom, untreated polystyrene, nonsterile 384-well microtiter plate wells (Corning no. 3711; Acton, MA) using a peristaltic microplate dispenser (WellMate; Matrix, Hudson, NH). After incubating at 22 C for 1 hour, plates were washed 4 times with Tris/saline using an automated plate washer (ELX405; Bio-Tek, Winooski, VT), and wells were then blocked with HBMT (138 mM NaCl, 12 mM NaHCO3, 10 mM HEPES, 2.7 mM KCl, 0.4 mM NaH2PO4, 0.1% glucose, 0.35% BSA, pH 7.4) for at least 1 hour. After 2 additional washes, 15 uL HBMT was allowed to remain in each well. Compounds were added to the wells with a liquid handling robot (MiniTrak V; PerkinElmer, Wellesley, MA) using a pin tool (VP Scientific, San Diego, CA) that added 0.1 uL compound in DMSO. Fifteen microliters 5E11/L calcein-labeled platelets were then added (2.5E11/L final concentration). After 1 hour of adhesion, wells were washed 4 times with HBMT-CaCl2/MgCl2 and the plates were read by an Envision (Perkin Elmer) to detect calcein fluorescence (490 nm excitation and 515 nm emission). Positive controls consisted of wells containing platelets without compounds. Negative controls were wells containing platelets and known inhibitors of alphaIIbbeta3, including mAbs 7E3 and 10E5, and EDTA. Reference Blue R, Murcia M, Karan C, Jirouskova M, and Coller BS. Application of high-throughput screening to identify a novel alphaIIb-specific small- molecule inhibitor of alphaIIbbeta3-mediated platelet interaction with fibrinogen. Blood. 2008, 111(3):1248-56
As to `CCc1nn2c(=O)c(C)c(N3CCNCC3)nc2s1`, the inhibition was 55% [inhibition, at 100 µM, stronger effect = higher value] and the result was inactive.
`CCc1nn2c(=O)c(F)c(N3CCNCC3)nc2s1`: the inhibition is 41% [inhibition, at 100 µM, stronger effect = higher value] and the outcome was inactive.
Regarding `CCc1nn2c(=O)cc(N3CCNCC3)nc2s1`, the inhibition was 35% (inactive).
Regarding `CCc1nn2c(=O)cc(N3CCN(C)CC3)nc2s1`, the inhibition was 23% (inactive).
The same measure, in the same setting: in the case of `Cc1nn2c(=O)cc(N3CCNCC3)nc2s1` it was 20% (inactive).

Values taken from PubChem BioAssay AID2634 (National Center for Advancing Translational Sciences (NCATS), 2010).
